Source: PubChem
HT1080 IDH1KD tx: toxicity to HT-1080 IDH1 knockdown cells (counter line); HT-1080 IDH1 knockdown viability, ATP luminescence, 48 h; 2% of 360,000 active; Potency, µM (doses to about 46.1 µM), for the others: at the highest dose activity, negative = toxicity, usual class: cytotoxic;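 further: potency means the concentration at half of the fitted maximal effect; 0% = DMSO wells and -100% = cell-free medium wells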
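Assay cells: HT-1080 with IDH1 knockdown, 750 per well, RPMI/5% FBS. Exposure: 48 h at 37 °C following 2 h pre-incubation. Read: CellTiter-Glo luminescence; fitted concentration-response, curve class assigned.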
DT40 TDP1 CPT: DT40-hTDP1 cell growth loss with CPT; chicken DT40 Tdp1-/-;hTDP1 cells + 20 nM CPT, ATP luminescence, 48 h; Potency, µM (doses to about 46.2 µM), for inactives: top-dose activity change, negative = growth inhibition, usual class: inhibitors; 12% of 420,000 active; AID 686979; further: potency means the concentration at half of the fitted maximal effect; nearly all actives have a fitted effect of over 55% in size
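Chicken DT40 Tdp1-/- cells complemented with human TDP1, 400 cells/well, exposed to compounds plus 20 nM camptothecin for at least 48 h at 37 C; viability read as ATP content by CellTiter-Glo luminescence.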
HT1080NT lethal: kills 2HG-producing HT-1080-NT fibrosarcoma cells | HT-1080-NT fibrosarcoma viability, CellTiter-Glo ATP luminescence, 48 h | 1.6% of 360,000 active | Potency, µM (series often up to 46.1 µM), for inactives: at the highest dose activity, negative = less viability, most hits filed as cytotoxic;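 further: NT is the 2HG producing partner of a matched IDH1 knockdown line; potency means the concentration at half of the fitted maximal effect; 0% = DMSO-treated cells and -100% = media-only wells without cells; nearly all actives have a fitted effect of over 55% in size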
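Fibrosarcoma NT cells, 750 per well in 5% FBS RPMI, were exposed to compound for 48 hours. Viability: CellTiter-Glo luminescence.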
TDP1 cell noCPT: qHTS for Inhibitors of human tyrosyl-DNA phosphodiesterase 1 (TDP1): qHTS in cells in absence of CPT; DT40 Tdp1-/- hTDP1 cells, no CPT, ATP luminescence, 48 h; Potency, µM (highest dose often 46.2 µM), for the others: top-dose activity change, negative = growth inhibition, usual class: inhibitors; 15% of 420,000 active; further: potency means the concentration at half of the fitted maximal effect; nearly all actives have a fitted effect of over 55% in size
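Luminescent ATP content (CellTiter-Glo) served as the growth readout. Knockout chicken DT40 cells expressing human TDP1 were exposed to compounds without camptothecin for a minimum 48 hr at 37 °C.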
IL-1B inflam inh: blocks inflammasome-driven IL-1 beta release | THP-1 LPS/ATP IL-1B secretion, AlphaLISA, 16 h; active compounds read low | activity change, % at 57.5 µM | 4.7% of 360,000 active | AID 743279; in the data active means activity change below about -50%; inconclusive means mostly about -30% to -49%
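THP-1 cells pretreated 1 hr with compounds (up to 57.5 uM final), then stimulated with LPS (250 ng/mL final) plus ATP (1.25 mM final); secreted IL-1B measured by AlphaLISA after 16 hr, decreased signal indicating inhibition.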
* hit, by the source's call; ? = inconclusive; . = no result given; ! = a repeat was not active. Hits are enriched below; roughly 19% of the tested compounds scored in any of these assays. Unless noted, the call rests on the fitted dose curve; in most records, active means well fitted curve in the direction sought with a large enough effect; inconclusive means small, poorly fitted or top-dose-only effect, or another doubt; inactive means no such curve, though single readings can be large; an effect the other way counts as inactive or inconclusive. Unless noted, on the % scale 0 is the no-effect control and ±100 the full control effect.

SMILES	HT1080 IDH1KD tx	DT40 TDP1 CPT	HT1080NT lethal	TDP1 cell noCPT	IL-1B inflam inh
CN1CCN(CCCN2c3ccccc3Sc3ccc(Cl)cc32)CC1	21µM*!	4.6µM*!	15µM*!	21µM*	-64*!
O=C(NCCc1nc2ccccc2[nH]1)/C(=C/c1ccc2c(c1)OCO2)NC(=O)c1ccc(Cl)cc1Cl	?	?	?	?	-99*
O=C1c2c(-c3ccc(Br)cc3)noc2CCN1Cc1cn(C2CCCC2)nn1	?	?	-21%	?	-17
Cc1ccccc1NC(=O)CSc1nc(N2CCCCC2)nc(N2CCCCC2)n1	5%	?	-3%	-15%	22
COc1ccc(N2C(=O)CC(NCCNc3ccc([N+](=O)[O-])cn3)C2=O)cc1 (configuration not stated)	0%	-2%	0%	2%	12
O=[N+]([O-])c1cccc(S(=O)(=O)c2ccc(N3CCCCC3)c([N+](=O)[O-])c2)c1	-24%	?	-12%	26µM*	-15
COc1ccc(NC(=O)COc2ccccc2)cc1NC(=O)c1ccco1	-8%	?	-16%	?	-11
Cc1nn2c(-c3cccc(NC(=O)CN4CCOCC4)c3)nnc2c2ccccc12	-18%	29µM*	-22%	13µM*	.
COc1ccc(CCC(C)NCc2ccc(Cl)c(Cl)c2)cc1 (configuration not stated)	7%	-28%	14%	-12%	-3
Brc1ccccc1Cn1c(-c2cscn2)nc2ccccc21	?	23µM*	-2%	?	-6
CCC(C)(C)NC(=O)C(c1ccc(C)cc1)N(Cc1ccco1)C(=O)Cn1nnc2ccccc21 (configuration not stated)	?	-16%	?	-30%	31
Cc1ccc(-n2c(N)c(C(=O)NCc3ccco3)sc2=S)cc1	-17%	?	-14%	-29%	-58*
COc1ccc2c(/C=C/c3cc[n+](C)cc3)c[nH]c2c1	-2%	9.2µM*	-22%	7.3µM*	26
CC(C)c1ccc(NC(=O)c2ccc3c(c2)CCCN3S(C)(=O)=O)cc1	.	6.5µM*	.	4.1µM*	.
Cc1ccc(C)c(N2CCN(C(=O)C3CCC(CNS(=O)(=O)c4ccc(Br)s4)CC3)CC2)c1 (configuration not stated)	.	5.8µM*	.	5.8µM*	.
O=C(Cc1nc2ccccc2[nH]1)c1ccc(Cl)cc1	-7%	?	-19%	?	-99*
O=C(c1ccc2c(c1)OCO2)N1CCN(c2cccc(C(F)(F)F)c2)CC1	?	18µM*	18µM*	21µM*	-16
Cc1cc(C)cc(OCC(=O)N(C)CC(=O)Nc2ccc(Cl)c(C(F)(F)F)c2)c1	-24%	?	-2%	?	-78*
O=C(O)c1cc(-c2ccc(/C=C3\NC(=O)N(c4ccccc4)C3=O)o2)ccc1Cl	1%	?	-1%	4.1µM*	0
CC(C)(C)NC(=O)C(c1ccc(-c2ccccc2)cc1)N(C[C@H]1CC[C@@H]([C@@H]2CC[C@H](CO)O2)O1)C(=O)c1ccccc1F (some centres not stated)	-10%	29µM*	1%	16µM*	-63*
CCN1CCN(C(=S)Nc2cccc(C(F)(F)F)c2)CC1	-13%	3%	-8%	-17%	25
COC(=O)c1ccc(NC(=O)C2CCCN2S(=O)(=O)c2ccc(F)cc2)cc1 (configuration not stated)	17%	-10%	12%	-29%	20
Cc1ccc(-n2nc(C(=O)Nc3ccc(C)c(F)c3)c(=O)n(C)c2=O)cc1	.	-15%	.	-26%	.
CCN(CC)c1ccc(NC(=O)c2cnn3c(C(F)F)cc(-c4ccccc4)nc23)cc1	.	?	.	13µM*	.
CCCN1CNc2c(c(=O)[nH]c(=S)n2Cc2ccc(OC)c(OC)c2)C1	22%	-5%	10%	-10%	.
SMILES	HT1080 IDH1KD tx	DT40 TDP1 CPT	HT1080NT lethal	TDP1 cell noCPT	IL-1B inflam inh
C[C@H](CO)N1C[C@H](C)[C@@H](CN(C)C(=O)NC2CCCCC2)Oc2c(NC(=O)Cc3ccccc3)cccc2C1=O	-1%	-3%	?	-12%	2
N#C/C(=C(O)\C=C\c1ccccc1)c1nc2ccccc2[nH]1	20%	-18%	16%	?	0
Cc1ccc(-n2c(=O)[nH]c3cc(C(=O)NC4CCN(Cc5ccccc5)CC4)ccc3c2=O)cc1	0%	-26%	3%	-19%	26
O=C1c2ccccc2CSc2c(O)cccc21	-21%	?	-11%	-37%	-64*
COc1ccc(-c2noc(CCC(=O)Nc3cccc(C)c3)n2)cc1	1%	?	-2%	?	23
CCN(CC)CCn1c(=N)n(CC(=O)c2ccc(Br)s2)c2ccccc21	23µM*	5.8µM*	23µM*	7.3µM*	.
CN(CC(=O)Nc1ccccc1Cl)CC(=O)Nc1ccccc1[N+](=O)[O-]	-19%	?	-12%	21µM*	17
CCOc1ccc(NC(=O)CN(C)C(=O)COc2cccc3c2OC(C)(C)C3)cc1OCC	-1%	-18%	1%	-4%	2
Cc1ccccc1OCC(=O)Nc1nc(-c2ccncc2)cs1	-10%	21µM*	-16%	15µM*	13
CC(=O)C1=CCC(c2ccc(F)cc2)N(S(=O)(=O)c2ccc(C)cc2)C1 (configuration not stated)	7%	?	7%	18µM*	-11
Cc1cccc(-n2cnc3cc(C(=O)NCCN4CCOCC4)ccc32)c1	15%	-14%	5%	-25%	?
COc1ccc(OC)c(CC(=O)N2CCc3cc(OC)c(OC)cc3C2)c1	-3%	0.13µM*	0%	?	-2
